# Laboratory results published in publication PMC7862700, “An all-to-all approach to the identification of sequence-specific readers for epigenetic DNA modifications on cytosine”.
# What was measured:
# Experiment in all cases: DAPPL (digital affinity profiling via proximity ligation, sequencing); 10 mM Tris-HCl pH 7.5, 50 mM NaCl, 1 mM DTT, 4% glycerol, room temperature, 30 min; GST-TFs on glutathione beads, 16-mer random dsDNA library, 0.1% formaldehyde crosslink after washing; high values mean tight binding
# FEV = target: T1, FEV (Homo sapiens, UniProt Q99581 1-238); details: protein: recombinant; tags: N-terminal GST; dsDNA, one strand shown
# T1 sequence: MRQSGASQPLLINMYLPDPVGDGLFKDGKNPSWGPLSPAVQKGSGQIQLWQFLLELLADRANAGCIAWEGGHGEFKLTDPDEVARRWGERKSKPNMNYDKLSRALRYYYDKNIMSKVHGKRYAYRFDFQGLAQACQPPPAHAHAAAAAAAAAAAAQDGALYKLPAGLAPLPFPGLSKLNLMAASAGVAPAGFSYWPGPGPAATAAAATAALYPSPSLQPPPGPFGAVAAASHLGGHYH
# Summary of the method: (§1)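 Beads coated with glutathione captured GST-fused human transcription factors that had been expressed in yeast, and the factors were then given DNA barcodes and pooled with a tag-only sample. The pools were incubated with 200 nmole of a random double-stranded 16-mer DNA library in Tris/NaCl/DTT/glycerol buffer for 30 min at room temperature, washed, crosslinked with 0.1% formaldehyde and proximity-ligated with BsaI/T4 ligase at 37 °C for 1 h. PCR amplification and Illumina NextSeq500 sequencing came last. Binding signal is each hexamer's read frequency for a factor divided by its frequency for the tag-only sample.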
# ETV5 = ETV5 (Homo sapiens, UniProt P41161 1-510); details: protein: recombinant; tags: N-terminal GST; dsDNA, one strand shown
# Summary of the method: as §1
# HSF1 = HSF1 (Homo sapiens, UniProt Q00613 1-529); details: protein: recombinant; tags: N-terminal GST; chain copies: 3; dsDNA, one strand shown
# Summary of the method: as §1
# SPIC = target: T2, SPIC (Homo sapiens, UniProt Q8N5J4 1-248); details: protein: recombinant; tags: N-terminal GST; dsDNA, one strand shown
# T2 sequence: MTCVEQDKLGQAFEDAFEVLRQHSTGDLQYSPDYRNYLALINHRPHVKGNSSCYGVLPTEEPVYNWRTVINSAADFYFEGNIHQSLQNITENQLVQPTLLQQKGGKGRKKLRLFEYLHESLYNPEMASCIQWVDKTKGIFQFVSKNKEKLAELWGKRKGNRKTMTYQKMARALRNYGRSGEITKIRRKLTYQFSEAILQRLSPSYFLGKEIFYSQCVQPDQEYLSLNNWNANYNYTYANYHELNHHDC
# Summary of the method: as §1
# ELF4 = ELF4 (Homo sapiens, UniProt Q99607 1-663); details: protein: recombinant; tags: N-terminal GST; dsDNA, one strand shown
# Summary of the method: as §1
# ELK4 = target: T3, ELK4 (Homo sapiens, UniProt P28324-2 1-405); details: protein: recombinant; tags: N-terminal GST; dsDNA, one strand shown
# T3 sequence: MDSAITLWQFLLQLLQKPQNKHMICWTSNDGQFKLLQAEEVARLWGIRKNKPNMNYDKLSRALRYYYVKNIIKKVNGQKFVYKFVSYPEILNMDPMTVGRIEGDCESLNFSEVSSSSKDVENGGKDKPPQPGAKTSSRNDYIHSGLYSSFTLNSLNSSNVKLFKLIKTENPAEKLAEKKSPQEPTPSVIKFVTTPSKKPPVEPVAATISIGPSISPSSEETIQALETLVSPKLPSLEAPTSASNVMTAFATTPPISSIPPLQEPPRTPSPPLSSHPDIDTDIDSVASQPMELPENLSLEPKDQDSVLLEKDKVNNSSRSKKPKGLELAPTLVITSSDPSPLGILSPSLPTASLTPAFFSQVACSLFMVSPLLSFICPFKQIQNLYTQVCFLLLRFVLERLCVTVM
# Summary of the method: as §1
# ETV2 = target: T4, ETV2 (Homo sapiens, UniProt O00321 1-342); details: protein: recombinant; tags: N-terminal GST; dsDNA, one strand shown
# T4 sequence: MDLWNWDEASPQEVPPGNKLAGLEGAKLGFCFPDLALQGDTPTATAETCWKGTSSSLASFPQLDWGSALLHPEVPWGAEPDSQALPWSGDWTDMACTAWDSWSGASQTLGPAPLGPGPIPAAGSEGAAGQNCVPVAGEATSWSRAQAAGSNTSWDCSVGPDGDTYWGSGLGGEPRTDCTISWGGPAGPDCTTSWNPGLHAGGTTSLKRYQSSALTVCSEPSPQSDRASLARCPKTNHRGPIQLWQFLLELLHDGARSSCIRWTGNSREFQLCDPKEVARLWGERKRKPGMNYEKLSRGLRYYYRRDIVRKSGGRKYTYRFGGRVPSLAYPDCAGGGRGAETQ
# Summary of the method: as §1
# ELF3 = target: T5, ELF3 (Homo sapiens, UniProt P78545 1-371); details: protein: recombinant; tags: N-terminal GST; dsDNA, one strand shown
# T5 sequence: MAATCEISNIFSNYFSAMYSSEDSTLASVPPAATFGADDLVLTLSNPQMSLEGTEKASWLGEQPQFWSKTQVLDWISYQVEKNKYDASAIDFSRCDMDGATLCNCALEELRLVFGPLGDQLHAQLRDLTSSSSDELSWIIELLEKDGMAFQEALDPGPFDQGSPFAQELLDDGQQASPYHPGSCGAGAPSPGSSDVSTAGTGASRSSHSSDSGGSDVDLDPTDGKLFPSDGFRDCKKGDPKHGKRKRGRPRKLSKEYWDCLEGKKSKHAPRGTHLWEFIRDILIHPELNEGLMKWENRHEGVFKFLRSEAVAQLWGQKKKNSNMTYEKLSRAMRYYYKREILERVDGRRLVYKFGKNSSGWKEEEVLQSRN
# Summary of the method: as §1
# CRX = CRX (Homo sapiens, UniProt O43186 1-299); details: protein: recombinant; tags: N-terminal GST; dsDNA, one strand shown
# Summary of the method: as §1
# Chain of ETV5 (P41161 whole entry): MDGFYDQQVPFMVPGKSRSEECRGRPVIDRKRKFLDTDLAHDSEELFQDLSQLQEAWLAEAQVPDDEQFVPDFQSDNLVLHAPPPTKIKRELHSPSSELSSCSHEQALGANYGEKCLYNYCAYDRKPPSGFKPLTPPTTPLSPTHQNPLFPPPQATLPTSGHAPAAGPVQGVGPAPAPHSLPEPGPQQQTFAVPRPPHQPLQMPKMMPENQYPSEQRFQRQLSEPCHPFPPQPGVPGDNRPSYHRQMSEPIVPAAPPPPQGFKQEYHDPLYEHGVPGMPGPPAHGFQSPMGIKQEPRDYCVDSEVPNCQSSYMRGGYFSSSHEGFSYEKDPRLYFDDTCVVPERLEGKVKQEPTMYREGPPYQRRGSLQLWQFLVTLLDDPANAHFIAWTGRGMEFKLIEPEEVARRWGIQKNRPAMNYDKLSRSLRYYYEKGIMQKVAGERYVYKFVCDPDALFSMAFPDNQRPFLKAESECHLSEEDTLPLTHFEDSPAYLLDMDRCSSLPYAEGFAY
# Chain of ELF4 (Q99607 whole entry): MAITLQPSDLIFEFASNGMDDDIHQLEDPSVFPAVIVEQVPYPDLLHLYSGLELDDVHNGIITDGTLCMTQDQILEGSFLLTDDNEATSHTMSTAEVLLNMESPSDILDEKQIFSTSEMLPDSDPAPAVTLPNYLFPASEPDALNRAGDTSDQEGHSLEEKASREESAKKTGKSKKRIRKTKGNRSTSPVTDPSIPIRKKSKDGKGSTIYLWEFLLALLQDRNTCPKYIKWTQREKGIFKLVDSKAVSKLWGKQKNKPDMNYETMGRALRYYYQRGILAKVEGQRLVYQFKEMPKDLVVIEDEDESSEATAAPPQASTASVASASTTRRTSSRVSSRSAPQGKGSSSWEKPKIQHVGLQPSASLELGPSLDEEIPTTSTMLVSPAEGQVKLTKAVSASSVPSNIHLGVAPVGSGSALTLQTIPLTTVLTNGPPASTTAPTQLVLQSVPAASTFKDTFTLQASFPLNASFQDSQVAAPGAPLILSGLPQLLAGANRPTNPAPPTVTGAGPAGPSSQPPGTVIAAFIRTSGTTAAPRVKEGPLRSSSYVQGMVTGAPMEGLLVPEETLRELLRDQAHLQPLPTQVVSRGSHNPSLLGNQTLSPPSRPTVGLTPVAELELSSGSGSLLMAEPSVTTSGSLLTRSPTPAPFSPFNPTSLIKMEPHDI
# Chain of CRX (O43186 whole entry): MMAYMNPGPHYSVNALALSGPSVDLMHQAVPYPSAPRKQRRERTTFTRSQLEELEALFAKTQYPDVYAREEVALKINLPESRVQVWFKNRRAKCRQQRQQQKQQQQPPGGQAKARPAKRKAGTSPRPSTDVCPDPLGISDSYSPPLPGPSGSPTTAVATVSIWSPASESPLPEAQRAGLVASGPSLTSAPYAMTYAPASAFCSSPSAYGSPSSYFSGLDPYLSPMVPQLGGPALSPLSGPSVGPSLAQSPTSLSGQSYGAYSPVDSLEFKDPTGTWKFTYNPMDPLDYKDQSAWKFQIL
# Chain of HSF1 (Q00613 whole entry): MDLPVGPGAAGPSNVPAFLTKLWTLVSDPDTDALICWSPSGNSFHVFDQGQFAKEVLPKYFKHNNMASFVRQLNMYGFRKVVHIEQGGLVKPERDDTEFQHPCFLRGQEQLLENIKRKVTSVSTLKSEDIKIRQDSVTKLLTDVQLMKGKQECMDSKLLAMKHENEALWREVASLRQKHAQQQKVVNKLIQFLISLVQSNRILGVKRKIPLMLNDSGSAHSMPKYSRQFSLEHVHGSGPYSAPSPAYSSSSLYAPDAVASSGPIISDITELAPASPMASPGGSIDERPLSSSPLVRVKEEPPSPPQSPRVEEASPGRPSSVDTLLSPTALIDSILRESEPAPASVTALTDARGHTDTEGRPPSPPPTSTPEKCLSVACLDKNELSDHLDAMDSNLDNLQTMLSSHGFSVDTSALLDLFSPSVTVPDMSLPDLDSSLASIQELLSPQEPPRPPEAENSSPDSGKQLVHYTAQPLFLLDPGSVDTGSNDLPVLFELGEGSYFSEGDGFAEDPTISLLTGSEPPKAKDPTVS
sequence,measurement,setting,value
CCCCTT,binding signal,FEV,"1.57 fold enrichment (6-mer frequency, TF over GST control)"
same,binding signal,ETV5,"1.62 fold enrichment (6-mer frequency, TF over GST control)"
same,binding signal,HSF1,"1.37 fold enrichment (6-mer frequency, TF over GST control)"
same,binding signal,SPIC,"1.56 fold enrichment (6-mer frequency, TF over GST control)"
same,binding signal,ELF4,"1.63 fold enrichment (6-mer frequency, TF over GST control)"
same,binding signal,ELK4,"1.53 fold enrichment (6-mer frequency, TF over GST control)"
same,binding signal,ETV2,"1.35 fold enrichment (6-mer frequency, TF over GST control)"
same,binding signal,ELF3,"1.6 fold enrichment (6-mer frequency, TF over GST control)"
same,binding signal,CRX,"1.41 fold enrichment (6-mer frequency, TF over GST control)"
